# Among all 47,000 compounds or so, about 3,100 (6.6%) were called active. This is one part of a sample in which actives are shown more often than they occur. Cut-off read from the data, not from the text of the source: active = inhibition above about 30%; inactive = the rest.
# Target: Ubiquitin carboxyl-terminal hydrolase 17-like protein 5 (Homo sapiens) (UniProt A8MUK1)
# Assay: inhibitors of human USP17 deubiquitinase (AID 1645855)
# Conditions: purified USP17, Ub-rhodamine cleavage fluorescence, 3 h; at 50 µM; hits give high values
# Chain of Ubiquitin carboxyl-terminal hydrolase 17-like protein 5 (Homo sapiens) (A8MUK1 whole entry, looked up): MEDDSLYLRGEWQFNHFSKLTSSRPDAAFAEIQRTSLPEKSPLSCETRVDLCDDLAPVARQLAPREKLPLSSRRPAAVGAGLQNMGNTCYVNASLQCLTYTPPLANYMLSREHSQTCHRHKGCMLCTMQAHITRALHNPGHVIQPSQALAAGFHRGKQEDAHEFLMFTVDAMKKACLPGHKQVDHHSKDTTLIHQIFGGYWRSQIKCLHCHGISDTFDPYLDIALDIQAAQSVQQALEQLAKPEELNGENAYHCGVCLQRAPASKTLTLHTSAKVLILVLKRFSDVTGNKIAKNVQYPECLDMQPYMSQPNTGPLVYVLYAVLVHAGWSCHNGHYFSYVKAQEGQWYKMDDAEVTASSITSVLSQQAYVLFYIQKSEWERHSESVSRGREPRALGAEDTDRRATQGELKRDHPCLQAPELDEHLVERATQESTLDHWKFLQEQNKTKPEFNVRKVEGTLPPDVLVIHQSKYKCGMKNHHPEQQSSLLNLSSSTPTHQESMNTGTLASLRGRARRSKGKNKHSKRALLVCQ
row,Structure (SMILES),inhibition
1,COc1cccc(NC(=O)Cn2c(C)cc(C)c2-c2nc(C(C)C)no2)c1,-2.06% (inactive)
2,O=C(COC(=O)CCc1nc2ccccc2c(=O)[nH]1)Nc1ccc(N2CCOCC2)cc1,-1.46% (inactive)
3,O=C(Cc1ccccc1Cl)Nc1ccc(N2CCOCC2)cc1,31.6% (active)
4,COc1ccccc1CNC(=O)c1ccc(-n2nc(C)c3c2CCCC3=O)cc1,-3.98% (inactive)
5,O=C1N(c2cccc(F)c2)c2ncccc2S(=O)(=O)N1Cc1ccccc1,2.92% (inactive)
6,NC(=O)c1c(NC(=O)c2ccccc2Oc2ccccc2)sc2c1CCN(Cc1ccccc1)C2,30.4% (active)
7,N#Cc1ccc(NC(=O)Nc2cccn(Cc3ccccc3F)c2=O)cc1,93.3% (active)
8,CCCc1cc(=O)oc2cc(OCC(=O)NCc3ccc(OC)cc3)ccc12,30.6% (active)
9,Cc1ccccc1CNC(=O)c1sc2ncnc(N3CCCC3)c2c1C,-0.361% (inactive)
10,N#Cc1ccc(NC(=O)COC(=O)c2ccc3ccccc3n2)cc1,-197% (inactive)
11,CNc1nc2c(c(=O)n1-c1ccccc1)CN(C(=O)c1ccc3ccccc3c1)CC2,1.41% (inactive)
12,C=C1CCC2[C@](C)(CCC[C@]2(C)C(=O)OC)[C@H]1CCc1ccoc1C[N+](C)(C)Cc1ccccc1 (some centres not stated),31.1% (active)
13,COCCCNC(=O)[C@H](Cc1ccccc1)NC(=O)N1CCn2c1nc1ccccc12,-0.405% (inactive)
14,Cc1ccc(F)cc1NC(=O)CN(C)Cc1ccc2c(c1)OCO2,1.53% (inactive)
15,Cc1nc(SCC(=O)Nc2cc(Cl)cc(Cl)c2)c2oc3ccccc3c2n1,-0.843% (inactive)
16,Cc1nnc(N2CCN(C(c3ccccc3)c3ccccc3)CC2)[nH]c1=O,-0.696% (inactive)
17,O=C(Cn1cc(S(=O)(=O)Cc2ccccc2Cl)c2ccccc21)N1CCCCCC1,42% (active)
18,CCOc1ncccc1C(=O)NNC(=O)c1cn(-c2ccccc2)nc1-c1ccccc1,2.51% (inactive)
19,CSc1nccc(-c2ccc(F)cc2)c1C#N,82.5% (active)
20,O=c1c2[nH]c3ccc(Cl)cc3c2ncn1Cc1cccnc1,-5.96% (inactive)
21,Nc1nc(COC(=O)c2ccoc2)nc(Nc2ccccc2)n1,-3.92% (inactive)
22,CN(CCc1ccccc1)c1nccc(N2CCN(C(=O)c3csc(-c4cccnc4)n3)CC2)n1,19.2% (inactive)
23,Cc1cc(O)c(=O)cc2c1C[C@H]1CC(C)(C)/C=C/C[C@@]3(C)Oc4cc(=O)c(O)cc(C)c4C[C@@H]3C[C@H](O)[C@]1(C)O2,40.2% (active)
24,c1cncc(-c2nnc3n2C2(CCCCC2)Cc2ccccc2-3)c1,-1.82% (inactive)
25,COc1ccc(CNC(=O)Cn2ncc3ccc(C)cc32)cc1,16.8% (inactive)
26,Cc1ccnc(Nc2nc(-c3ccccc3)c3cc(Cl)ccc3n2)n1,91.1% (active)

row,Structure (SMILES),inhibition
1,CCS(=O)(=O)c1cccc(C(=O)Nc2c(C(N)=O)oc3ccccc23)c1,41.9% (active)
2,COCCn1c(=O)[nH]c2cc(C(=O)NCc3ccc(Cl)cc3)ccc2c1=O,0.361% (inactive)
3,Cc1ccc(N2CC(c3nnc(NC(=O)CCCc4ccccc4)s3)CC2=O)cc1 (configuration not stated),-6.98% (inactive)
4,Cc1nn(-c2ccccc2)c(C)c1S(=O)(=O)Nc1ccccc1C(N)=O,7.84% (inactive)
5,O=S(=O)(c1ccccc1F)N1CCCn2nnc(COCC3CC3)c2C1,0.743% (inactive)
6,CCOC(=O)c1cnn(-c2ncc(C(=O)OC)c(C(F)(F)F)n2)c1C(F)(F)F,3.18% (inactive)
7,COc1ccccc1NC(=O)c1cccc(S(=O)(=O)N2CCc3ccccc32)c1,-7.94% (inactive)
8,CC1CCc2c(sc(NC(=O)c3cc(-c4ccccc4)nc4ccccc34)c2C(N)=O)C1 (configuration not stated),4.55% (inactive)
9,CN(C)C(CNC(=O)c1ccccc1Br)Cc1ccccc1 (configuration not stated),14.4% (inactive)
10,Cc1cnc2nc3c(cc2c1)CN(S(=O)(=O)c1cccc2cccnc12)CC3,-136% (inactive)
11,O=C(CN1CC(=O)c2ccccc2S1(=O)=O)Nc1ccccc1,-5.61% (inactive)
12,COc1cccc(N2CCCN(C(=O)c3ccc4nc(C)[nH]c4c3)CC2)c1,-10.9% (inactive)
13,COc1cccc(NS(=O)(=O)c2ccc(-c3coc(C)n3)cc2)c1,0.103% (inactive)
14,O=C1N[C@H]2OCCC[C@H]2[C@H](c2ccccc2C(=O)O)N1,-6.46% (inactive)
15,CC(NC(=O)CN1C(=O)C2CCCN2C(=O)c2ccc(F)cc21)c1ccccc1 (configuration not stated),-12.4% (inactive)
16,CC(C)(C)CC(=O)N1CCc2cc(-c3csc(NC(=O)c4ccccn4)n3)ccc21,2.12% (inactive)
17,Cn1c(=O)c2ncn(CC(=O)Nc3ccc(-c4nc5ccccc5o4)cc3)c2n(C)c1=O,8.05% (inactive)
18,CCC(C(=O)Nc1ccc(-c2cn3cccnc3n2)cc1)c1ccccc1 (configuration not stated),45.8% (active)
19,COc1ccc(NC(=O)Cc2noc(-c3cccc(OC)c3)n2)cc1,35.7% (active)
20,COc1cc(C(=O)Nc2ccc(-c3nc4cnccc4o3)cc2)cc(OC)c1OC,-3.38% (inactive)
21,Cc1ccc(NS(=O)(=O)c2cc3n(c2)CCCNC3=O)c(F)c1,-11.3% (inactive)
22,CCCCOc1ccc(-c2nnc(-c3ccccc3Br)s2)cc1,4.93% (inactive)
23,CCc1cc(=O)n(CC(=O)NC2CCCC2)c(N2CCOCC2)n1,0.695% (inactive)
24,CCN(CC)S(=O)(=O)c1cc(C(=O)Nc2ccc(-c3cn4ccsc4n3)cc2)ccc1Cl,16.3% (inactive)
25,Cc1ccc(C)c(S(=O)(=O)N2CCC(c3nc(C(=O)N(C)C)c(C)o3)CC2)c1,-7.71% (inactive)
26,CCc1cc(C2CCCN2S(=O)(=O)c2ccc(C(C)C)cc2)on1 (configuration not stated),9.48% (inactive)

# From PubChem BioAssay AID1645855 (Buhrlage Lab, Dana-Farber Cancer Institute and Novartis …, 2021)
